Compounds with a hit are over-represented: about 28% of the library has one in this group of screens.
CYP2C19 activ – human CYP2C19 activators, primary screen, biochemical, luminescence; Cytochrome P450 2C19 (Homo sapiens), P33261; recombinant CYP2C19, luciferin-H EGE luminescence; hits give high values; 0 = fully inhibited enzyme, 1 = untreated enzyme; activation factor at 5 µM; 96,000 tested, under 10 active; AID 1025, 2008;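 active = activation factor of at least 2 at 5 µM in the primary screen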
Target sequence (P33261 whole entry, looked up): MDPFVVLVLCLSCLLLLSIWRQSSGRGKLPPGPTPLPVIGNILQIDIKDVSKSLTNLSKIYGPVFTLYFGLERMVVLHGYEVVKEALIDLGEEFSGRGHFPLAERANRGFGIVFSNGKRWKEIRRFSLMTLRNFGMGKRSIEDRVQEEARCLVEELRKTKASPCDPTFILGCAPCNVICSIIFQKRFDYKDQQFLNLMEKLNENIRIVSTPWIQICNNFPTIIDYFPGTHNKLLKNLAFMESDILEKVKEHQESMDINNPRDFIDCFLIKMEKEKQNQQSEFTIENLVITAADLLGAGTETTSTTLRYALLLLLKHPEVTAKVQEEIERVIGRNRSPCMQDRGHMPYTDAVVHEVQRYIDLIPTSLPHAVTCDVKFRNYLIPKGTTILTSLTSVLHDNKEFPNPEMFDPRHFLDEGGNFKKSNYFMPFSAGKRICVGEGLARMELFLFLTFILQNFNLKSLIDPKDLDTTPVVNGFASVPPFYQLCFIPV
CYP2C9 act – human CYP2C9 activators, primary screen, biochemical, luminescence. recombinant CYP2C9, luciferin-H conversion; hits give high values; factor 1 = untreated enzyme, 0 = blocked. AID 1024, 2008. activation factor at 5 µM. actives 1.4% (n = 96,000). Cytochrome P450 2C9 (Homo sapiens), P11712;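 active = activation factor of 2 or more for CYP2C9 at a 5 µM dose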
CYP2C9 inh – blockers of cytochrome P450 2C9 activity – biochemical, luminescence, ADME assay, primary screen; inhibition, % at 5 µM; CYP2C9 Supersomes, luciferin-H conversion; AID 777, 2007; actives 20% (n = 96,000);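 active = blocking of liver enzyme CYP2C9 beyond about 50% at 5 µM, limit read from the data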
CYP2C19 inhib – blockers of cytochrome P450 2C19 activity – biochemical, luminescence, ADME assay, primary screen; CYP2C19 Supersomes, luciferin-H EGE luminescence, 30 min; inhibition, % at 5 µM; actives 21% (n = 96,000); AID 778, 2007;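 active = CYP2C19 inhibition above a set limit at 5 µM in the primary screen, cut at about 50% in these data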
PLK1 inh – human PLK1 kinase inhibitors, primary screen, biochemical, TR-FRET | inhibition, % at 10 µM | actives 0.53% (n = 97,000) | recombinant PLK1 kinase, TR-FRET peptide phosphorylation | Serine/threonine-protein kinase PLK1 (Homo sapiens), P53350;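 active = inhibition of 50% or more in the single-concentration screen; inactive = inhibition below 50%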
PLK1 PBD inh – Plk1 polo box domain binding inhibitors, primary screen, biochemical, fluorescence polarization. Plk1 PBD phosphopeptide binding. inhibition, %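 (tested at about 20 µM)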. actives 0.13% (n = 97,000); in the data active = inhibition above about 34%, passing the limit was not always enough
Numbers stand for hits; – = inactive; · = no result shown.

SMILES	CYP2C19 activ	CYP2C9 act	CYP2C9 inh	CYP2C19 inhib	PLK1 inh	PLK1 PBD inh
COc1ccc(NC(=O)C2CCCN(S(=O)(=O)c3ccc(C)cc3)C2)cc1OC (stereo not given)	·	·	·	·	–	–
CCOc1ccc(/C=N/O)cc1	–	–	–	55.4	–	–
COc1ccc(C)cc1NS(=O)(=O)c1ccc(Br)s1	–	–	–	98	–	–
Cc1nc2ccccc2nc1N1CCC(C)CC1	–	–	–	–	–	–
C=CCSc1cc(C)nc2c(-c3ccc(Cl)cc3)c(C)nn12	–	–	–	–	–	–
O=[N+]([O-])c1ccc(N2N=C(c3ccco3)CC2c2ccccc2)cc1 (stereo not given)	–	–	78	–	–	–
Cc1cc(=O)[nH]c(SCC(=O)Nc2nc(-c3ccccc3)cs2)n1	–	–	59.7	–	–	–
Cc1cccc(OCC(=O)Nc2ccc(C(=O)NCc3cccnc3)cc2)c1	–	–	–	53	–	–
COc1cc2c(cc1NS(=O)(=O)N1CCCC1)oc1ccccc12	–	2	–	82	–	–
CC12CCC(C(=O)NCCN3CCCCC3)(CC1=O)C2(C)C (stereo not given)	–	–	–	–	–	–
Cc1ccc(C)c(NC(=O)CSc2nc(C)cc(C)c2C#N)c1	·	·	·	·	–	–
Cc1ccc2nc(SCc3nnc(-c4ccccc4Br)o3)[nH]c2c1	–	–	75	83	–	–
COc1ccc(S(=O)(=O)Cc2ccc(C(=O)NCCCN(C)c3ccccc3)o2)cc1	–	–	98	–	–	–
CC1(C)CC(=O)c2cc(OCC(=O)N3CCOCC3)ccc2O1	–	–	–	–	–	–
O=C(O)c1cccc(COc2ccc(CO)cc2Cl)c1	–	–	94	99	·	·
O=C(Nc1ccc(S(=O)(=O)NC2CCCCC2)cc1)c1ccc(Br)o1	–	–	–	–	–	–
CC1Cc2nc(SCC(=O)N3CCCc4ccccc43)n(C)c(=O)c2S1 (stereo not given)	·	·	·	·	–	–
Cc1cc(Cl)c(S(=O)(=O)NC2CCCCC2)cc1OCC(=O)Nc1nncs1	·	·	·	·	–	–
CC1(C)Cc2ccccc2-c2nnc(SCC(=O)Nc3nc4ccccc4s3)n21	–	–	–	–	–	–
CCCOc1ccc(C2c3c(oc4ccccc4c3=O)C(=O)N2CCCN2CCOCC2)cc1 (stereo not given)	–	–	78	54	–	–
CC(C)(C)C(=O)CSc1nnc(-c2cccs2)n1CC1CCCO1 (stereo not given)	–	–	–	56	–	–
Cc1[nH]c2ccccc2c1C(=O)Cn1c(=O)oc2ccccc21	–	–	58	62	–	–
CCC(C)(C)n1nnnc1C(c1ccc(C)cc1)N1CCN(Cc2ccc3c(c2)OCO3)CC1 (stereo not given)	·	·	·	·	–	–
Cc1cc(N2CCC(C)CC2)nc2cccc(O)c12	–	3	–	–	63	–
Cc1ccc(S(=O)(=O)NCC(=O)OC(C(=O)c2ccccc2)c2ccccc2)cc1 (stereo not given)	–	–	57	–	–	–
SMILES	CYP2C19 activ	CYP2C9 act	CYP2C9 inh	CYP2C19 inhib	PLK1 inh	PLK1 PBD inh
Cc1cc(C)nc(SCC(=O)N/N=C/c2cccn2-c2ccc(O)cc2)n1	–	–	54.7	–	–	–
CC1=NC(C(F)(F)F)(C(F)(F)F)C(C#N)=C(C)N1	–	–	–	69	–	–
CC(=O)c1ccc(NS(=O)(=O)c2cccc(C)c2)cc1	–	–	95	99	–	–
COc1cccc(-c2nc(-c3ccccc3)no2)c1	–	–	–	–	–	–
CC1CCCN(C(=O)COC(=O)c2ccc[nH]c2=O)C1 (stereo not given)	–	–	–	–	–	–
O=C(NCC(=O)N(CC1CCCO1)C(C(=O)NC1CCCC1)c1cccnc1)c1ccco1 (stereo not given)	–	–	–	–	–	–
CCCCCCNS(=O)(=O)c1ccc(Cl)s1	–	–	86	98	–	–
COc1cc(Cl)c(C)cc1NC(=O)COc1ccccc1[N+](=O)[O-]	–	–	–	–	–	–
CCOc1ccc(C(=O)Nn2cnnc2)cc1	–	–	76	74	·	·
CCCN(CCC)S(=O)(=O)c1ccc(NS(=O)(=O)c2ccc(F)cc2)cc1	–	–	92.5	–	–	–
CCC(=O)n1nc(NCc2ccccc2OC)nc1NCc1ccccc1OC	–	–	51.8	–	–	–
O=C(CN1CCSCC1)N1CCc2[nH]c3ccc(Br)cc3c2C1	–	–	81	93	–	–
CCN(CC)c1ccc(NC(=O)CC2Oc3ccccc3NC2=O)c(C)c1 (stereo not given)	–	–	–	–	–	–
CC(C)(C)NC(=O)CCC1COc2ccccc2O1 (stereo not given)	–	–	–	–	–	–
COC(=O)c1ccc(C(=O)OC)c(NC2=NS(=O)(=O)c3ccccc32)c1	–	–	–	–	–	–
NC(=O)CNC(=O)C1CCCc2c1[nH]c1ccc(Cl)cc21 (stereo not given)	–	–	50	–	–	–
CCC(CC)C(=O)Nc1cc(C(=O)NCCc2ccccc2)ccc1Cl	–	–	–	–	–	–
O=C(COc1ccccc1Cl)NC(=S)Nc1cccc(NC(=O)c2ccccc2Cl)c1	–	–	67	–	–	–
O=c1cc(-c2ccccc2)[nH]n1-c1nc2ccccc2[nH]1	–	–	56	–	–	–
Cc1ccc(C)c(NC(=O)CC(NCCCN2CCOCC2)C(=O)O)c1 (stereo not given)	·	·	·	·	–	–
Cn1nc(-c2ccc(N3CCOCC3)c(NC(=O)COc3ccccc3)c2)c2ccccc2c1=O	·	·	·	·	–	–
CC(C)(C)c1ccc(C(=O)CC(=O)c2cc(Cl)ccc2O)cc1	–	–	59.5	57.0	–	–
COCCSc1ccccc1C(=O)Nc1nncs1	–	–	–	–	–	–
CCC(CC)C(=O)NCCc1ccc(OC)cc1	–	–	59	77	–	–
CCOC(=O)Cc1csc(SCc2nc3ccccc3c(=O)[nH]2)n1	–	–	73	–	–	–
CC(NS(=O)(=O)c1ccc(F)cc1)C(=O)NCc1ccncc1 (stereo not given)	–	–	65	94	–	–
CC(C)CNS(=O)(=O)c1cc(C(=O)N2CCOCC2)c(Cl)cc1Cl	–	–	–	–	–	–
Cc1ccc(C(C)C)cc1OCCOCCN1CCCC1	–	–	–	–	–	–
CN(C)C(=O)CSc1nnc(Cc2ccccc2)n1Cc1ccco1	·	·	·	·	–	–
CCOc1ccc(N2C(=O)CC(n3nc(C)cc3C)C2=O)cc1 (stereo not given)	·	·	·	·	–	–

Bioassay records: PubChem BioAssay, several laboratories
